Screening data (PubChem)
GLP-1R agonist = activates the human GLP-1 receptor | Potency, µM (titrated, usually from 45.6 µM), without a hit: top-dose activation, most hits filed as activators | AID 624172 | 380,000 compounds, 0.007% hits | P43220 | HEK293 GLP-1R CRE-luciferase, luminescence, 4-6 h; cells express a hypersensitive GLP-1R form; further: % of control where 0% means no effect
GLP1R cytotox = cytotoxicity in counter-screen for GLP-1R inverse agonists; HEK293 cAMP-luciferase reporter cells, luminescence, 24 h; Potency, µM (highest dose often 38.3 µM), for inactives: top-dose activity change, negative = inhibition, hits mostly inhibitors; 410,000 compounds, 0.13% hits;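 further: loss of luciferase light is scored as toxicity; on the % scale 0 is the no-effect control and ±100 the full control effect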
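A 23 nL compound transfer followed 12 hours of cell culture at 37 deg C; exposure then lasted 24 hr. Luciferase assay detection reagent was dispensed and plates read for luminescence after a 12 min room-temperature wait.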
GLP1R inv ag = inverse agonists of human GLP-1 receptor | Potency, µM (highest dose often 38.3 µM), for the others: top-dose activity change, negative = inhibition, most hits filed as inhibitors | HEK293 GLP-1R CRE-luciferase, luminescence, 24 h; GLP-1R form is constitutively active | P43220 | AID 624417 | 410,000 compounds, 1.6% hits; further: on the % scale 0 is the no-effect control and ±100 the full control effect; nearly all actives have a fitted effect of over 55% in size
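Using stably transfected HEK293 (constitutively active GLP-1R, cAMP-luciferase reporter), compounds were incubated 24 hr and luciferase measured by luminescence.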
PTHR1 ag = agonists of human PTHR1 parathyroid hormone receptor; Q03431; HEK293 GP2 PTHR1 cells, GloSensor cAMP luminescence, 1 h; Potency, µM (top dose mostly 115 µM), without a hit: at the top dose activation, actives largely listed as activators; 410,000 compounds, 0.075% hits; AID 743266; further: nearly all actives have a fitted effect of over 55% in size
Target sequence (Q03431 whole entry, looked up): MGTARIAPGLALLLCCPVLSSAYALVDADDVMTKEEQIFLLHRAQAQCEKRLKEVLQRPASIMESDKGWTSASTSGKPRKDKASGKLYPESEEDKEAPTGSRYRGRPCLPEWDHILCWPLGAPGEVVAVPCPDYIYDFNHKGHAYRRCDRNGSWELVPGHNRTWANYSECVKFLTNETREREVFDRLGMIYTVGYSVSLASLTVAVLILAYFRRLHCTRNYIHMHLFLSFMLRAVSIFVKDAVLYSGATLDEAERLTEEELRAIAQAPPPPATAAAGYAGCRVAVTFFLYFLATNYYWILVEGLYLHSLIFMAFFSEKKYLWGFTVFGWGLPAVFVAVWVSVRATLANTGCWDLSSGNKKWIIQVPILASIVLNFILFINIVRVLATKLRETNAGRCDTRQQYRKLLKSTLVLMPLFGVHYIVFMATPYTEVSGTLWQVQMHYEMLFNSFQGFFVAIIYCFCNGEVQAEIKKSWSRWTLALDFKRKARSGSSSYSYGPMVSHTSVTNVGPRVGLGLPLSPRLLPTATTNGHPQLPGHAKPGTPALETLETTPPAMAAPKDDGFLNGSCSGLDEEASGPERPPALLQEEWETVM
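HEK-293-derived GP2 cells expressing PTHR1 and a GloSensor cAMP reporter, 3,000/well, plated overnight, given luciferin plus IBMX (each 0.5 mM as added) for 1 h at 37 °C, then compound for 1 h at 37 °C. Luminescence was read after 15 min at room temperature.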
Active calls of the source: *; i = inactive; ? = inconclusive; . = no result shown; [ ] = remark or other dose. A selection: hits, their analogues and other compounds. The true share with any hit is near 1.7%. The call rests on the fitted dose curve; in most records, active means well fitted curve in the direction sought with a large enough effect; inconclusive means small, poorly fitted or top-dose-only effect, or another doubt; inactive means no such curve, though single readings can be large; an effect the other way counts as inactive or inconclusive. Potency means the concentration at half of the fitted maximal effect.

SMILES	GLP-1R agonist	GLP1R cytotox	GLP1R inv ag	PTHR1 ag
COc1cc(CNC2CCCC2)cc(Cl)c1OCc1ccccc1Cl	-21%	?	8.9µM*	8%
COc1ccc(C(=O)NC(NC(=S)Nc2ccc(S(N)(=O)=O)cc2)C(Cl)(Cl)Cl)cc1 (stereo not given)	0%	-6%	3.2µM*	i
CC(C)C1N=C(c2ccc3c(c2)OCO3)CC(c2ccccc2O)N1 (stereo not given)	-12%	?	11µM*	-83%
Cc1nc2ccccc2c2oc(C(=O)Nc3ccc(C(C)C)cc3)cc12	-2%	-29%	7.9µM*	-67%
COc1ccccc1NC(=O)C1(c2ccccc2)CCCC1	15%	-4%	4µM*	-9%
CC(/C=N/NC(=O)c1ccncc1)=C\c1ccccc1	2%	-12%	5%	19%[57.5 µM]
COc1ccc(NC(=O)C2(C)Cc3c(-c4ccc(NC(C)=O)cc4)ccnc3O2)cn1 (stereo not given)	-5%	-24%	-8%	-23%
O=C(Nc1cc(Cl)cc(Cl)c1)c1cc(S(=O)(=O)NC2CCCC2)ccc1F	.	?	?	-10%
COc1ccc(Cl)cc1NC(=O)Cn1nc(C(F)(F)F)c2c1CCCC2	-9%	5%	13µM*	-8%
Oc1ccc(NCc2ccc(OCc3ccccc3)cc2)cc1	24%	?	135%	?
COc1ccc2cc(-c3cc(C(=O)O)c4ccccc4n3)ccc2c1	-20%	14%	2.2µM*	-12%[57.5 µM]
CC(C)(C)C1(O)CC(C(F)(F)F)=NN1C(=O)Cc1ccc([N+](=O)[O-])cc1 (stereo not given)	18%	20%	10µM*	-1%
CCOCN(C(=O)Cn1c(C)nc2ccccc21)c1c(C)cccc1CC	.	11%	-13%	-7%
COC(=O)c1cccc(Nc2c(-c3ccc(OC)cc3)nc3nc[nH]n23)c1	.	4%	62%	-7%
COc1ccc(C(=O)C2CCCN(Cc3cc(Cl)ccc3O)C2)c(OC)c1 (stereo not given)	12%	-14%	?	-92%
O=C(NCCc1ccc(F)cc1)NC12CC3CC(CC(C3)C1)C2	0%	15%	?	i
CCn1c(SCC(=O)N2CCCc3ccccc32)nnc1-c1c[nH]c2ccccc12	-4%	-21%	2.5µM*	-35%[57.5 µM]
COc1ccc(NS(=O)(=O)c2cccc(C(=O)NCC3(N4CCCCC4)CCCCC3)c2)cc1	-14%	25%	17%	i
CCOC(=O)C1(Nc2nccs2)Sc2ccccc2NC1=O (stereo not given)	-6%	?	?	-15%
COc1ccc2ncc3c(-c4ccc(C)c(C)c4)nn(CC(=O)Nc4ccccc4)c3c2c1	.	6%	8%	i
COc1cc(C(=O)N(Cc2ccccc2)c2cccc(C)c2)ccc1OC(F)F	8%	9%	11µM*	-50%
CO[C@H]1C[C@@H]2CC[C@@H](C)[C@@](O)(O2)C(=O)C(=O)N2CCCC[C@H]2C(=O)O[C@H]([C@H](C)C[C@@H]2CC[C@@H](O)[C@H](OC)C2)CC(=O)[C@H](C)/C=C(\C)[C@@H](O)[C@@H](OC)C(=O)[C@H](C)C[C@H](C)/C=C/C=C/C=C/1C	5%	.	.	.
Cc1ccc(S(=O)(=O)Nc2ccccc2N2CCCCC2)cc1	1%	-23%	2.8µM*	-18%
Cc1cccc(C2=NN(c3ccccc3)[C@@H](C(=O)N3CCOC3=O)[C@@H]2c2ccc(Cl)cc2)c1	-1%	51%	?	-10%
CN1CCCN(C(=O)c2cc(-c3cccc4ccccc34)nc3ccccc23)CC1	16%	-17%	7.9µM*	-12%
SMILES	GLP-1R agonist	GLP1R cytotox	GLP1R inv ag	PTHR1 ag
O=C(c1ccc(-c2nc3ccccc3s2)s1)N1CCOCC1	-5%	1%	1.3µM*	-29%
S=C(NCCC(c1ccccc1)c1ccccc1)Nc1cccc(Cl)c1	-4%	?	11µM*	-17%[57.5 µM]
CS(=O)(=O)Nc1cccc(NC(=O)C2Cc3c(-c4ccccc4)ccnc3O2)c1 (stereo not given)	15%	-21%	0.89µM*	-1%
O=C1NC[C@H](c2ccccc2)OC(=O)[C@H](Cc2ccc(F)cc2)C/C=C\C[C@H]1CC(=O)N(CCO)Cc1ccccc1	-6%	-29%	5.6µM*	i
Cc1cccc(NC(=O)CSc2nc3ccc(NC(=O)c4ccco4)cc3s2)c1	.	-6%	-19%	-31%
Cc1ccc(Cl)cc1NC(=O)c1ccc(NC(=O)N2CCSc3ncccc32)cc1	.	1%	2%	-25%
C/C(=N\NC(=O)c1cc(C)nc2ccccc12)c1ccccn1	-6%	3.2µM*	?	-96%
COc1cc(/C=C/c2ccc3c(Br)cc(Br)c(O)c3n2)ccc1O	-6%	?	7.9µM*	i
COC(=O)c1cccc(Nc2c3c(nc4ccccc24)CCC3)c1	14%	?	7.9µM*	-31%
CCOc1ccccc1N(CC)C(=O)c1cc2c(=O)n(CC)c3ccccc3c2s1	-1%	?	10µM*	-57%
Cc1ccc2c(c1)C(=O)C(=O)N2Cc1ccc(OC(C)C)cc1	.	?	1.1µM*	0%
C/C(=N\O)c1ccc(OCC(=O)N2CCCCC2)cc1	6%	.	.	.
Cc1cc(C)cc(C(=O)NCCCc2ccccc2)c1	-4%	-7%	11µM*	i
CC(C)N(CCNCC(O)COc1ccc(C(C)(C)c2ccccc2)cc1)C(C)C (stereo not given)	9%	?	4µM*	-28%
CC1(C)CC(=O)C=C(c2cc3ccccc3s2)C1	-1%	?	11%	i
O=C(CNC(=O)c1ccco1)N=Nc1c(O)[nH]c2ccc([N+](=O)[O-])cc12	8%	?	7%	15%
COc1ccc(NC(=O)CCOc2ccc(C)cc2)cc1S(=O)(=O)N1CCCCC1	-4%	-27%	7.1µM*	-93%
CCc1nc(SC)ncc1C(=O)N1CCN(c2cc(C)ccc2C)CC1	.	31%	?	i
CN(Cc1cnn(-c2ccccc2)c1)C(=O)c1cccc(S(=O)(=O)N(C)c2ccccc2)c1	11%	-8%	10µM*	-51%
CN(C)c1ccc(C(CNC(=O)COc2ccc(Cl)cc2)N2CCCC2)cc1 (stereo not given)	13%	-22%	11µM*	i
Cc1ccc(-n2ncc(C(=O)NCc3ccc4c(c3)OCO4)c2C2CCN(C(=O)OC(C)(C)C)CC2)cc1C	.	-2%	?	i
CC(C)(C)C(=O)Nc1cc(-c2cccc(Br)c2)nn1-c1ccccc1	.	7%	?	i
CCCCN1C(=O)C(O)(CC(=O)c2ccc(C)cc2C)c2cc(Br)ccc21 (stereo not given)	.	-17%	10µM*	i
COc1ccc(CN2CCC(CO)(Cc3ccccc3C(F)(F)F)CC2)c(F)c1	-2%	?	8.9µM*	-79%
Cc1cc(C(=O)CSc2nc(N)cc(=O)[nH]2)c(C)n1CC1CCCO1 (stereo not given)	12%	0%	9%	-23%
